# An excerpt weighted towards active compounds, which were near 12% of everything screened.
# G9a inh = qHTS Assay for Inhibitors of Histone Lysine Methyltransferase G9a; G9a H3K9 monomethylation, AlphaScreen, 2 h; Potency, µM (titrated, usually from 102 µM), for inactives: at the highest dose activity, negative = inhibition, most hits filed as inhibitors; actives 8.8% (n = 350,000); AID 504332, 2011; also: % is scaled to controls: 0 for no effect and ±100 for the full control effect; nearly all actives have a fitted effect of over 75% in size
#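 Compounds were preincubated with 20 nM G9a for 15 min, after which biotinylated H3K9 peptide (500 nM) and SAM (20 uM) started a 2 h room-temperature reaction. Monomethylated product was quantified by antibody-based AlphaScreen chemiluminescence.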
# BAZ2B inh = qHTS Assay for Inhibitors of BAZ2B. Bromodomain adjacent to zinc finger domain protein 2B (Homo sapiens), Q9UIF8. AlphaScreen BAZ2B-H3K14Ac peptide displacement. Potency, µM (doses to about 114 µM), for inactives: at the top dose activity change, negative = inhibition, actives largely listed as inhibitors. actives 4.4% (n = 360,000). AID 504333, 2011; also: % is scaled to controls: 0 for no effect and ±100 for the full control effect; nearly all actives have a fitted effect of over 60% in size
#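 AlphaScreen luminescence quantifies BAZ2B engagement of H3K14Ac peptide; the protein and biotinylated peptide are both at 50 nM final, buffer PBS pH 7.4 with 0.01% Tween-20, all steps at room temperature.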
# Sfp inh = qHTS Assay for Inhibitors of Bacillus subtilis Sfp phosphopantetheinyl transferase (PPTase) | Potency, µM, without a hit: largest response in the series, negative = inhibition, actives largely listed as inhibitors | Biochemical Sfp PPTase activity, qHTS | actives 3.5% (n = 310,000);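 also: the enzyme is Sfp with the accession as filed and its product quenches rhodamine fluorescence; 0% = enzyme reaction without inhibitor and -100% = no enzyme wells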
#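 Compounds were incubated with enzyme (final 15 nM) for 15 min at room temperature before substrate addition started the reaction. Fluorescence at 525 nm excitation, 598 nm emission was recorded immediately and after 30 minutes.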
# PLK1 PBD inh = qHTS for Inhibitors of PLK1-PDB (polo-like kinase 1 - polo-box domain): Primary Screen. Serine/threonine-protein kinase PLK1 (Homo sapiens), P53350. Potency, µM, inactives show max response, negative = inhibition, actives largely listed as inhibitors. Plk1 PBD binding of FITC phosphopeptide, fluorescence polarization. actives 2.8% (n = 360,000); also: series mostly up to about 57 µM; % is scaled to controls: 0 for no effect and ±100 for the full control effect; nearly all actives have a fitted effect of over 65% in size
# Target sequence (P53350 whole entry, looked up, the tested form may be a part): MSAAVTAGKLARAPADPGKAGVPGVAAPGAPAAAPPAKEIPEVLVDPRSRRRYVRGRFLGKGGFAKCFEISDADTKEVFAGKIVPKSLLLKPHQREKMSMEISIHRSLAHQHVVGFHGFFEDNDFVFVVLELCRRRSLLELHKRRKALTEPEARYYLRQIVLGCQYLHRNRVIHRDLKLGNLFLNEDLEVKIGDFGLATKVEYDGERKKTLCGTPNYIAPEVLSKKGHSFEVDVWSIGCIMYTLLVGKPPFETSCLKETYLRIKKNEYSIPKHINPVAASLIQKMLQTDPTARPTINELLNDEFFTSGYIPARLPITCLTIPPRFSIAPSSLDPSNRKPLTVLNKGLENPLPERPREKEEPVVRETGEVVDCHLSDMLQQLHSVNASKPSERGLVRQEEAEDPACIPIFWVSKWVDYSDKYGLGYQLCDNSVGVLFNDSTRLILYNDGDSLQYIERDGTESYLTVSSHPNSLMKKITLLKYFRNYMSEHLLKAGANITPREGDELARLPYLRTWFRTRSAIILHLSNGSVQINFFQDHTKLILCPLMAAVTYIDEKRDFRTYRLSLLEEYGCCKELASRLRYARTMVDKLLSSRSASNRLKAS
# HP1b chromo inh = HTS for Inhibitors of HP1-beta Chromodomain Interactions with Methylated Histone Tails. Chromobox protein homolog 1 (Homo sapiens), P83916. AlphaScreen HP1-beta / biotin-H3K9me3 peptide binding. Potency, µM (doses to about 114 µM), without a hit: at the top dose activity change, negative = inhibition, usual class: inhibitors. actives 0.56% (n = 390,000). AID 540317, 2011; also: nearly all actives have a fitted effect of over 70% in size
#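 AlphaScreen: HP1-beta (50 nM) preformed 30 min with biotin-H3(1-18)K9me3 peptide (50 nM) in PBS pH 7.4, 0.01% Tween-20. Compound added for 30 min at RT, then streptavidin donor/nickel chelate acceptor beads (10 ug/mL) for 30 min.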
# JMJD2A Tudor = qHTS Assay for Inhibitors of JMJD2A-Tudor Domain | AlphaScreen JMJD2A-Tudor / H3K4me3 peptide binding | Lysine-specific demethylase 4A (Homo sapiens), O75164 | Potency, µM (top dose mostly 114 µM), inactives show at the top dose activity change, negative = inhibition, actives largely listed as inhibitors | actives 4.4% (n = 390,000) | AID 504339, 2011; also: % is scaled to controls: 0 for no effect and ±100 for the full control effect; nearly all actives have a fitted effect of over 50% in size
# * hit, by the source's call; ? = inconclusive; . = not tested or not shown; [ ] = another dose, or the depositor's remark. Calls follow the shape of the dose curve; as a rule, active = well fitted curve in the direction sought with a large enough effect; inconclusive = small, poorly fitted or top-dose-only effect, or another doubt; inactive = no such curve, though single readings can be large; an effect the other way counts as inactive or inconclusive. Potency is read from the fitted curve at half-maximal effect.
SMILES,G9a inh,BAZ2B inh,Sfp inh,PLK1 PBD inh,HP1b chromo inh,JMJD2A Tudor
CC(=O)CCc1ccc(Oc2nc(-c3cccnc3)nc3ccccc23)cc1,-4%,-11%,-16%,8%,58%,-8%
O=C(CCCC[C@@H]1SC[C@H]2NC(=O)N[C@H]12)Nc1ccc(C(=O)O)cc1,.,.,-17%,.,.,.
Cn1c(O)c(/C=C2\C=Nc3ccccc32)sc1=Nc1ccc(C(=O)O)cc1,35µM*,50µM*,-2%,-22%,21%,-34%
CCOC(=O)C1=NOC(COc2ccccc2C=O)C1 (stereo unspecified),3%,10%,24%,27µM*,-5%,?
O=C(Nc1ccc(OC(F)(F)F)cc1)c1noc2c1CCCC2,9%[59 µM],4%,.,.,40%,5%
Cc1ccccc1NNC(N)=S,11µM*,-17%,50µM*,-16%,10%,-15%
COc1ccc([N+](=O)[O-])cc1NC(=O)C(C)OC(=O)C1CCC1 (stereo unspecified),-41%[0.501 µM],-1%,.,-1%,9%,-10%
CCNC(=O)Nc1cc(S(=O)(=O)Nc2ccc(OC)cc2)ccc1N1CCOCC1,18%[2.33 µM],4%,.,4%,42%,-5%
NC(=O)C(=CNc1nc(-c2ccc(Cl)c(Cl)c2)cs1)C(N)=O,.,45µM*,22µM*,.,.,.
CCNS(=O)(=O)c1ccc(NC(=S)NCC2CCCO2)cc1 (stereo unspecified),.,-4%,-21%,24µM*,-8%,?
COc1cc(/C=N/NC(=O)c2ccc(-n3cccc3)cc2)ccc1O,79µM*,?,-2%,-12%,-34%,?
O=C(O)CN1C(=O)C2C3CCC(C3)C2C1=O (stereo unspecified),.,.,.,1%,.,.
COC(=O)C1=C(C)NC(=O)/C1=C\c1cc(C)n(-c2ccccc2)c1C,40µM*,?,?,2%,-15%,?
CCOc1ccc(NCc2cccn2-c2nnc(N3CCC(C(=O)NCCCN4CCCCC4)CC3)s2)cc1,40µM*,40µM*,0%,-10%,?,50µM*
COc1ccc(C2/C(=C(/O)c3ccc(C)cc3)C(=O)C(=O)N2C)cc1 (stereo unspecified),?,11%,11%,1%,9%,-8%
NC(=O)CC(NC(=O)c1ccccc1)c1ccc(NCC2CC2)c([N+](=O)[O-])c1 (stereo unspecified),-1%[12.7 µM],1%,10%,-9%,18%,-25%
COc1ccc(OC)c(NC(=O)CC2SC(=Nc3ccccc3)N(CCc3ccccn3)C2=O)c1 (stereo unspecified),?,?,4%,-24%,6%,?
O=C(COC(=O)/C=C/c1cccc(Br)c1)NCCc1ccccc1,0%,-4%,.,2%,25%,-2%
CSC(SC)=C(C#N)C(=O)c1ccccc1,50µM*,-18%,7.9µM*,11µM*,-20%,-3%
CCN(CC)CCCn1c2c(c(SCC(=O)Nc3cccc4ccccc34)nc1=O)CCC2,40µM*,12%,.,1%,13%,-17%
CCOc1cccc(C2C(C(=O)c3ccc(C)o3)=C(O)C(=O)N2c2nnc(C)s2)c1 (stereo unspecified),.,.,.,-3%,?,1.1µM*
O=C(Nc1ccc(Oc2ccccc2)cc1)c1ccc(F)c(S(=O)(=O)N2CCN(c3cccc(Cl)c3)CC2)c1,-2%[59 µM],-4%,.,.,14%,-11%
Cc1cccc(OCC(=O)Nc2ccncc2)c1C,.,2%,5%,-4%,20%,-12%
COc1ccccc1CNc1nc(-c2ccc(N(C)C)cc2)nc2ccccc12,.,.,16µM*,.,.,.
CCC1C(=O)N=C(SCC(=O)Nc2ccc(Br)cn2)NC1=O (stereo unspecified),?,-19%,4%,27µM*,21%,?
SMILES,G9a inh,BAZ2B inh,Sfp inh,PLK1 PBD inh,HP1b chromo inh,JMJD2A Tudor
O=C(N/N=C/c1ccco1)C1CC1(c1ccccc1)c1ccccc1 (stereo unspecified),40µM*,?,5%,-10%,8%,-21%
CN(C(=O)CSc1nc2c(c(=O)[nH]1)CCCC2)c1ccccc1,?,-14%,.,.,23%,4%
CC(C)Oc1ccc(CNC(=O)c2ccc3c(c2)N(Cc2ccc(F)cc2)CCS3)cc1,1%[59 µM],0%,.,.,31%,-17%
CCC(C(=O)OCC(=O)N(CCOC)c1c(N)n(Cc2ccccc2)c(=O)[nH]c1=O)c1ccccc1 (stereo unspecified),33%,-22%,7%,2%,41%,-1%
O=C(CCCSc1nc2ccccc2[nH]1)NC(c1ccccc1)c1ccccc1,-7%[59 µM],-7%,20%,-9%,31%,-1%
COC(=O)c1cc(NS(=O)(=O)c2ccc(N3CCOCC3)c([N+](=O)[O-])c2)cc(C(=O)OC)c1,?,?,-2%,-8%,-4%,?
O=C(O)c1ccc(-n2cccc2/C=C2/NC(=O)N(c3ccccc3)C2=O)cc1,8.9µM*,13µM*,-20%,19µM*,16µM*,25µM*
O=C(N/N=C/c1cccc2nccnc12)c1ccccc1O,13%,28µM*,?,0%,61%,-13%[11.4 µM]
COc1ccc(-c2nc3c(C#N)c[nH]n3c2NC2CCCCC2)cc1,-27%[59 µM],2%,.,.,3%,-21%
O=C1CCC=C1C(O)CCc1ccccc1 (stereo unspecified),.,.,-13%,.,.,.
COC(=O)CSc1ncnc2c1sc1nc(-c3ccco3)c3c(c12)CC(C)(C)OC3,?,50µM*,11µM*,.,.,.
O=C(CSc1n[nH]c(-c2ccccc2)n1)c1ccc(O)c(O)c1,7.9µM*,45µM*,-14%,-7%,-13%,63µM*
C=CCn1c(=S)[nH]c2sccc2c1=O,13µM*,3%,-38%,-18%,15%,?
Cc1ccc2nc(Cl)c(/C=N/NC(=O)CN3CCOCC3)cc2c1,.,.,.,-1%,17%,0%
Fc1ccccc1COc1ccc2ccccc2c1CNc1nn[nH]n1,9%,.,-4%,-4%,44%,-7%
O=C(Oc1cc(Cl)ccc1Cl)c1ccc(N2CCOCC2)c([N+](=O)[O-])c1,?,?,-3%,4%,?,35µM*
CCOc1cc(C2NC(=O)CCC2[N+](=O)[O-])cc(Br)c1OC (stereo unspecified),21%,-3%,10%,27µM*,8%,-17%
Cc1ccc(CNC(=O)CN2C(=O)CCc3cc(S(=O)(=O)N4CCCCC4)ccc32)cc1,-2%[12.7 µM],0%,.,.,27%,-7%
O=S1(=O)N=C(Oc2cccc(Cl)c2)c2ccccc21,.,.,.,.,.,-35%[162 µM]

# High-throughput results deposited in PubChem by National Center for Advancing Translational Sciences (NCATS).
